Experimental data published in PubChem BioAssay (NCI).
The panel holds about 83,000 compounds, 20% with a hit somewhere; the sample as a whole holds those more often.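 Compound tested at a single concentration for 48 hours in 96-well plates; a percent growth value below 10 was scored as active.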 Activity calls are given as the source filed them.

Test system: ACHN renal
Assay: NCI-60 one-dose screen, 48 h (100 = growth as untreated, 0 = no growth, -100 = all killed)
Conditions: 10 µM
Procedure: Growth inhibition of the ACHN human tumor cell line is measured as a screen for anti-cancer activity. Cells are grown in 96 well plates and exposed to the test compound for 48 hours. Compounds are tested at a single concentration, which is 10^-5 M for most compounds. The reported endpoint is percent growth (GI% or GIPRCNT), where numbers from 0 - 100% represent growth inhibition, and numbers from -100% - 0 represent cell death. For example, a value of 40 represents 60% growth inhibition. A value of 0 means no net growth occurred over the course of the experiment. A value of -40 indicates 40% of cells at the beginning of the experiment died by the end of the experiment. A value of -100 means all cells are dead at the end of the experiment.
NCI-60 Human Tumor Cell Lines Screen was performed using the standard one-dose NCI protocol, which is described in more detail at https://dtp.cancer.gov/discovery_development/nci-60/default.htm.
Compounds with GIPRCNT values below 10 were considered active. Activity score was based on GIPRCNT using the following formula: […]
Score is 0 for GIPRCNT values of 100 or above, 50 for GIPRCNT values of 0, and 100 for GIPRCNT values of -100.

SMILES | growth
COc1cccc(N=Nc2cccc(OC)c2)c1 | 93% (inactive)
COc1ccccc1-n1c(-c2csc(NC(C)=O)n2)n[nH]c1=S | 114% (inactive)
Nc1cc(-c2ccncc2)c[nH]c1=O | 102% (inactive)
Cc1ccc(NC(=O)N2CCCCC2)cc1[N+](=O)[O-] | 95% (inactive)
CC[C@@H](C(=O)[C@H](C)[C@H](O)[C@@H](C)[C@H]1O[C@H]([C@@H](CC)C(=O)N(CC)CC)CC[C@H]1C)C1O[C@]2(C=C[C@@H](O)[C@]3(CC[C@@](C)([C@H]4CC[C@](O)(CC)[C@H](C)O4)O3)O2)[C@H](C)C[C@@H]1C (stereo not given in full) | 5.95% (active)
Cc1ccc(/C=C/C(=O)C(=O)/C=C/c2ccc(C)cc2)cc1 | 104% (inactive)
CC(=O)[C@@]12O[C@](C)(c3ccccc3)O[C@@H]1CC1C3CCC4=CC(=O)CC[C@]4(C)C3CC[C@@]12C (stereo not given in full) | 69.3% (inactive)
CCCCC1(O)CCCCC1 | 101% (inactive)
O=C(Nc1cc(Cl)cc2c1-c1ccc(Cl)cc1C2O)C(Cl)Cl (stereo not given) | 61.9% (inactive)
COc1cc2c3c(n(C4CCNCC4)c(=O)c2cc1OC)-c1cc2c(cc1C3=O)OCO2 | -81.7% (active)
CCOc1ccccc1/C=N\N=C\c1ccccc1O | 100% (inactive)
CCN(CC)CCCOc1cccc2c1C(=O)c1cccc(OCCCN(CC)CC)c1C2=O | 22.7% (inactive)
CCOC(=O)c1sc2ncnc(Nc3ccc4c(cnn4C(=O)Nc4ccccc4)c3)c2c1C | 87.6% (inactive)
O=C(COc1cccc(/C=C2\CSc3ccc(Cl)cc3C2=O)c1)c1ccc(Cl)cc1 | 81.7% (inactive)
O=C(NCCCNS(=O)(=O)c1ccc(Cl)cc1)Nc1ccc(-n2cc(-c3ccncc3)c(-c3ccc(Cl)c(O)c3)n2)cc1 | 26.4% (inactive)
Cc1ccc(C)c(COc2cc(NC(=O)c3ccc4c(c3)OCO4)ccc2N(C)S(C)(=O)=O)c1 | 29.3% (inactive)
NC(=O)c1cccc(-n2ccc3cc(NC(=O)Nc4ccc(Cl)c(C(F)(F)F)c4)ccc32)n1 | 71.3% (inactive)
Cc1ccc(Cl)cc1NC(=O)CCl | 104% (inactive)
S=C(NCc1ccccc1)NCc1ccccc1 | 105% (inactive)
CCCCCC(=O)O[C@]1(C(C)=O)CCC2C3CCC4=CC(=O)CC[C@]4(C)C3CC[C@@]21C (stereo not given in full) | 24% (inactive)

SMILES | growth
CC[N+](CC)=c1ccc2nc3c(cc(NCc4ccccc4)c4ccccc43)oc-2c1 | -77.9% (active)
CC[C@H]1OC(=O)[C@H](C)[C@@H](O[C@H]2C[C@@](C)(OC)[C@@H](O)[C@H](C)O2)[C@H](C)[C@@H](O[C@@H]2O[C@H](C)C[C@H](N(C)C)[C@H]2O)[C@](C)(OC)C/C(C)=C2/O[C@@]1(C)C=C2C | 24.5% (inactive)
O=C(O)c1ccc(-n2cc(CNc3ccc(Oc4ccccc4)cc3)c(-c3ccccc3)n2)cc1 | 87.4% (inactive)
Nc1ncnc2c1ncn2C1(CO)OCC(O)C(O)C1O (stereo not given) | 107% (inactive)
CCOC(=O)c1cc(C(=O)c2cc(OC)cc(OC)c2)n2ncc3ccccc3c12 | 2.48% (active)
O=C(Nc1ccc(OS(=O)(=O)c2ccccc2)cc1)C1CCCCC1 | 104% (inactive)
COCCn1cc(-c2nc(-c3cccnc3)cs2)c2cc(F)ccc21 | 101% (inactive)
CC(C)(C)c1ccc(S(=O)(=O)N[C@H]2CC[C@H]3[C@@H]4CCc5cc(OS(=O)(=O)O)ccc5[C@H]4CC[C@]23C)cc1 | 33.4% (inactive)
COc1ccc(-c2n[nH]nc2-c2cc(OC)c3c(c2OC)OCO3)cc1 | 54.9% (inactive)
CC(=O)OC1CC2C(C)(C)CCC[C@]2(C)C2=C1C(O)=C(C(C)C)C(=O)C2=O (stereo not given in full) | -95.3% (active)
Clc1nc2ccccc2cc1Cn1nnc(Cc2ccccc2)n1 | 52.2% (inactive)
CCC(C)[C@H](NC(C)=O)C(=O)N[C@@H](CCCNC(=N)N)C(=O)N[C@@H](CCCCN)C(=O)N[C@@H](CC1CCC(O)CC1)C(=O)NC(C(=O)N[C@@H](CCSC)C(=O)N[C@@H](CCCNC(=N)N)C(=O)N[C@@]1(C)CCC/C=C\CCC[C@@](C)(C(=O)NC(C(=O)N[C@@H](CCC(=O)O)C(=O)N[C@@H](CC(C)C)C(=O)N[C@H](C(=O)N[C@@H](CCC(=O)O)C(N)=O)C(C)C)[C@@H](C)O)NC(=O)[C@H](CCC(N)=O)NC(=O)[C@H](CC(C)C)NC(=O)[C@H](CC(C)C)NC1=O)[C@@H](C)O (stereo not given in full) | 106% (inactive)
C[C@]12CC[C@@H]3c4ccc(O)cc4CC[C@H]3[C@@H]1CC[C@@H]2NS(=O)(=O)c1ccc(C(F)(F)F)cc1 | 26.9% (inactive)
CCCCN(CCCC)C(=O)[C@H](CC)[C@@H]1CC[C@@H](C)[C@@H]([C@H](C)[C@@H](O)[C@@H](C)C(=O)[C@H](CC)C2O[C@]3(C=C[C@@H](O)[C@]4(CC[C@@](C)([C@H]5CC[C@](O)(CC)[C@H](C)O5)O4)O3)[C@H](C)C[C@@H]2C)O1 (stereo not given in full) | 7.05% (active)
Cc1ccc(NCCN(C)CC(C)O)c2c(=O)c3ccccc3sc12 (stereo not given) | 29.5% (inactive)
CCOC(=O)c1cc(C(=O)c2ccc(OC)c(OC)c2)n2c1ccc1ccc3cccnc3c12 | 47.4% (inactive)
O=C1CC(=O)N(C(=O)c2nn(-c3ccc(Cl)cc3)cc2O)N1 | 38.3% (inactive)
COC(=O)CC[C@@H](C)[C@H]1CC[C@H]2[C@@H]3CC[C@@H]4C[C@H](O)CC[C@]4(C)[C@H]3C[C@H](O)[C@]12C | 99.1% (inactive)
O=C1c2c(c3c4ccccc4n(CCCCCCN4CCOCC4)c3c3[nH]c4ccccc4c23)C(=O)N1O | 92.6% (inactive)
OCCn1cccn1 | 103% (inactive)
